Compound activity deposited in PubChem BioAssay by National Center for Advancing Translational Sciences (NCATS).
This is one part of a sample in which hits are shown more often than they occur.
HTT aggregate = mutant huntingtin aggregation inhibition. PC12 HttQ103-GFP aggregates, Acumen cytometry, 40 h. Potency, µM (series often up to 46.1 µM), for the others: at the highest dose activity change, negative = inhibition, usual class: inhibitors. actives 1.1% (n = 220,000); note: potency is the fitted concentration of half-maximal effect; % is set by controls: 0 for no effect and ±100 for the full control effect; nearly all actives have a fitted effect of over 60% in size
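Aggregates are detected as GFP objects 1–25 µm with signal 6 STDEV over background in lysates of induced PC12 cells. These carry Huntingtin exon 1 with 103 glutamines fused to GFP under an ecdysone promoter; compounds titrated.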
HTT cytoprotect = protects HTT-Q103 PC12 cells, measured by ATP; PC12 HTT-Q103 induced, cytoprotection, ATP luminescence, 40 h; Potency, µM (series often up to 56.4 µM), inactives show cytoprotection (ATP increase), usual class: activators; actives 0.14% (n = 230,000); note: potency is the fitted concentration of half-maximal effect; % of control where 0% means no effect; nearly all actives have a fitted effect of over 45% in size
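Compounds added alongside 100 nM tebufenozide, which induces toxic Q103 huntingtin exon 1-GFP in stable PC12 cells; surviving cells quantified by luminescent ATP measurement. Medium: phenol red-free DMEM, 5% equine and 5% calf serum.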
GALK inh = inhibitors of human galactokinase; Purified GALK, Kinase-Glo residual ATP luminescence; Potency, µM (series often up to 57.5 µM), inactives show at the top dose activity change, negative = inhibition, actives largely listed as inhibitors; actives 0.007% (n = 270,000); note: potency is the fitted concentration of half-maximal effect; % is set by controls: 0 for no effect and ±100 for the full control effect
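The enzyme phosphorylates galactose (100 uM) using ATP (35 uM); inhibition is detected as higher residual ATP, quantified by bioluminescence after 1 h reaction at room temperature, pH 8.0.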
PI4K2A block = blocks human PI4K2A kinase activity | purified PI4K2A, ADP-Glo luminescence, 1 h; hits give low values | activity change, negative = inhibition, % at 76.9 µM | actives 0.13% (n = 420,000) | AID 1346378; in the data active = activity change below about -50%; inconclusive = mostly about -30% to -49%;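 note: -100% = wells without enzyme as full effect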
Target sequence (Q9BTU6 whole entry, looked up): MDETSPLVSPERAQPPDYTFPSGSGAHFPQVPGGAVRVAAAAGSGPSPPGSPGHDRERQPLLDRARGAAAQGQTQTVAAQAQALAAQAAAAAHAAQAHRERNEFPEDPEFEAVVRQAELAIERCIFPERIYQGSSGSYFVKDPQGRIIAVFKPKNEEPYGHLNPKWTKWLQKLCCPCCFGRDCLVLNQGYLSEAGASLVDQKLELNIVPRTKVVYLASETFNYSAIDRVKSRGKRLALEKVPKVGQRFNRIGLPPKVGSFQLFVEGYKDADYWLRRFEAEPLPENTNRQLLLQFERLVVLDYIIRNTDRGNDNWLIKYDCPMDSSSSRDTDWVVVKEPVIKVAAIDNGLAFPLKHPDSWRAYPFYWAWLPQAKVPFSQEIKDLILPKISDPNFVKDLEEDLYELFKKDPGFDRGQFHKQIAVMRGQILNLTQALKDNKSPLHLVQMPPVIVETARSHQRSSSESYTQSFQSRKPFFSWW
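ADP-Glo luminescence measured ADP generated by PI4K2A enzyme (4 ug/mL before mixing) with 1.2 mM PI substrate (pre-mix) and 300 microM ATP (pre-mix). Tris pH7.5 buffer with MgCl2, Triton X-100; 1 h reaction at ambient temperature.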
* = called active by the depositor; i = inactive; ? = inconclusive; · = no result shown; [ ] = another dose, or the depositor's remark. Unless noted, calls come from the whole dose curve; as a rule, active = well fitted curve in the direction sought with a large enough effect; inconclusive = small, poorly fitted or top-dose-only effect, or another doubt; inactive = no such curve, though single readings can be large; an effect the other way counts as inactive or inconclusive.

SMILES	HTT aggregate	HTT cytoprotect	GALK inh	PI4K2A block
CCC[C@H]1[C@@H](OC(=O)NCc2ccc(Cl)c(Cl)c2)CC[C@@]23CCCN2C(=O)CCC[C@@H]13	·	·	·	-4
Cn1c(CNc2ccccc2)cc(=O)n(C)c1=O	-9%	14%	2%	-69*
Cc1ccc(C2CC(=O)Oc3ccc(O)cc32)cc1 (stereo unspecified)	·	-76%[96.6 µM]	·	·
COc1ccc(C(=O)c2cc3ccc(O)cc3oc2=O)cc1	-3%	-6%	3%	-53*
Cc1ccc(/C=C2/Sc3ccccc3N(CC(=O)NCC3CCCO3)C2=O)cc1 (stereo unspecified)	·	·	1%	-16
Cc1ccccc1OCCCCn1cnc2ccccc21	7.1µM*	-12%	-1%	5
O=C(CS(=O)Cc1ccco1)NC/C=C\COc1cc(CN2CCCCC2)ccn1 (stereo unspecified)	·	·	·	-2
O=C1CSc2ccc(C(=O)Nc3cccc(S(=O)(=O)Nc4ccc(Br)cc4)c3)cc2N1	7.9µM*	38%[10 µM]	-3%	-2
CCCCN(CCCC)CCCNC(=O)C1CC(c2cc(C(F)(F)F)cc(C(F)(F)F)c2)=NO1 (stereo unspecified)	·	·	·	-66*
Cn1cccc1C(=O)N1CCN(S(=O)(=O)c2cccs2)CC1	·	·	·	-3
O=C(c1ccc(S(=O)(=O)Nc2ccc(F)cc2)cc1)N1CCN(c2ccccn2)CC1	14µM*	-39%	4%	1
Cc1ccc(C(=O)O[C@@H](C(=O)O)[C@@H](OC(=O)c2ccc(C)cc2)C(=O)O)cc1 (tested in a mixture with another compound)	·	-21%[1.9 µM]	·	·
Cc1nc2c(-c3ccccc3)c[nH]n2c(=O)c1Cc1ccccc1	7.1µM*	-150%	-1%	0
C[C@H]1[C@@H](N(C)CC2CCCCC2)CC[C@@]23CCCN2C(=O)CCC[C@@H]13	·	·	·	-1
Cc1sccc1C1C(C#N)=C(N)SC(N)=C1C#N	13%	5%[1.9 µM]	-2%	·
O=C(NCCCNc1ccc(C(F)(F)F)cc1[N+](=O)[O-])c1ccc(Cl)cc1	11µM*	-33%	2%	-3
COc1cccc(C(=O)N(CCN2CCOCC2)Cc2ccc(OC)c(OC)c2)c1	·	·	·	-3
COc1cccc(NC(=S)/C(=C(\[O-])c2cc(C)n(-c3ccccc3F)c2C)[n+]2ccc(N(C)C)cc2)c1	13µM*	-78%	0%	-3
CC(=O)N(C(C)=O)c1ncc2c([nH]c3ccccc32)c1C#N	3.2µM*	-5%	-1%	17
Cc1cc(C(=O)N/N=C/c2cc(Br)ccc2OC(=O)c2ccc(Br)cc2)n[nH]1	10µM*	29%[10 µM]	-1%	·
Cc1cc(C(=O)N/N=C\c2cc(C(C)(C)C)ccc2O)n[nH]1	·	·	-8%	-6
COCCc1ccc(OCC2CO2)cc1 (stereo unspecified)	·	·	·	3
CC(C)N(Cc1nccn1C)C(=O)c1cc(COc2ccc3ncccc3c2)on1	20µM*	-6%	3%	-1
O=C(Nc1cccc(S(=O)(=O)Nc2ccc(Cl)cc2)c1)c1ccc(Cl)nc1	?	26%[10 µM]	-1%	-2
CC(C)(C)n1nnnc1C(c1ccc(C(F)(F)F)cc1)N(Cc1ccc(F)cc1)Cc1ccco1 (stereo unspecified)	16µM*	-17%[10 µM]	1%	-4
SMILES	HTT aggregate	HTT cytoprotect	GALK inh	PI4K2A block
Cc1ccc2c(c1)nnn2C1CCN(S(=O)(=O)c2ccc(C(=O)N3C(C)CCCC3C)cc2)CC1 (stereo unspecified)	13µM*	-65%	-4%	-5
COC(=O)[C@]12C[C@H](CC(=O)N3CCCCC3)C(=O)N(Cc3ccc4c(c3)OCO4)C1=C[C@H](C(C)C)O[C@@H]2C1CC1	·	·	·	-2
O=C(NNC(=S)Nc1cccc(C(F)(F)F)c1)c1ccc(Cl)cc1Cl	11µM*	5%[10 µM]	1%	4
COc1ccc(C(=O)C(CN2CCCC2)c2ccccc2)cc1 (stereo unspecified)	16%[9.22 µM]	·	9%	20
O=C1c2ccccc2C(=O)c2c1oc(C(F)(F)F)c2C(=O)c1ccccc1	5µM*	-98%[10 µM]	-2%	-7
COc1cc(NC(=S)NC2CC2)c(OC)cc1Cl	20µM*	-5%[10 µM]	2%	6
COc1ccccc1N1C(=O)c2cccnc2C1=O	·	·	-1%	-3
CC(C)(C)C(=O)/C(=C/c1ccc(Cl)cc1)n1cncn1	·	·	·	-3
O=C(c1ccc(NS(=O)(=O)c2ccc(F)cc2)cc1)N1CCCCC1	·	·	·	-1
Cc1ccc(N(C)C(=O)N2CCN(S(=O)(=O)c3ccc4ccccc4c3)CC2)cc1	11µM*	11%[10 µM]	4%	-6
Cc1ccc(C2CCC3(CCC(=O)N3CCOC(=O)Nc3ccc(F)cc3)CC2)cc1 (stereo unspecified)	·	·	·	-4
CC(C)OC(=O)CC(=O)CSc1nc2c(c(-c3cccs3)c1C#N)CCC2	11µM*	-4%[1.9 µM]	0%	-3
CC[C@@H]1[C@H]2CCCCN3[C@@H]2[C@@H](C[C@H]3[C@@H]2C[C@H](C)C(=O)O2)[C@@H]2[C@H]1OC(=O)[C@H]2C	·	-12%	·	·
CCc1c(C)nc2ncnn2c1NCCc1ccccc1	10µM*	-37%	1%	1
[O-][n+]1cccc2c(Br)cc(Br)c(O)c21	?	-47%	-1%	-11
COC(=O)[C@H]1C[C@]2(C(/C=C(\C)CCC=C(C)C)S(=O)(=O)c3ccccc3)c3ccccc3N[C@H]2N1 (stereo partly specified)	·	·	·	-1
COc1cc2c(cc1OC)C(c1ccc(-c3cc(Cl)ccc3Cl)o1)=NCC2	5%	-52%[10 µM]	5%	-3
COc1cccc(N2CCN(c3ncnc4c3cnn4-c3ccc(C)cc3C)CC2)c1	22µM*	-124%	2%	-1
C=CCSc1nnc(NC(=O)c2cccc(S(=O)(=O)N(C)c3ccccc3)c2)s1	10µM*	-18%[0.074 µM]	-2%	-4
CC(Cl)C(=O)N1CCC(C(=O)NCC2COc3ccccc3O2)CC1 (stereo unspecified)	·	·	·	4
COc1ccc(-c2cc(C(=O)Nc3sc4c(c3C#N)CCCC4)c3ccccc3n2)cc1	-12%	-3%[10 µM]	1%	-5
Cc1ccnc(NC(=O)c2ccc(OCC3CCCO3)cc2)c1 (stereo unspecified)	·	·	·	-63*
COc1ccc(CN2C(=O)CCCC2(C)c2nnnn2-c2ccc3c(c2)OCCO3)cc1 (stereo unspecified)	·	·	·	3
CCOc1ccc(S(=O)(=O)Nc2ccccc2C(=O)Nc2ccccc2N2CCOCC2)cc1	12%	-9%[10 µM]	0%	6
CN(C)Cc1cc(C(C)(C)c2cc(CN(C)C)c(O)c(CN(C)C)c2)cc(CN(C)C)c1O	40µM*	·	0%	0
SMILES	HTT aggregate	HTT cytoprotect	GALK inh	PI4K2A block
COc1cc2c(cc1OC)[C@H](C)N(CC1C(=O)O[C@@H]3C[C@@]4(C)CCC[C@H](C)[C@@]45OC5[C@H]13)CC2 (stereo partly specified)	·	8.9µM*	·	·
O=S(=O)(c1ccc(Cl)s1)N1CCN(C/C=C/c2ccccc2)CC1	35µM*	-5%[10 µM]	2%	7
CSc1nc2ccc(NS(=O)(=O)c3c(Cl)cccc3Cl)cc2s1	3%	9%[10 µM]	1%	-2
O=C(c1ccccc1)c1cc2ccc(O)cc2oc1=O	13%	-14%	12%	-87*
CN1C[C@H](C(=O)N[C@]2(C)O[C@@]3(O)[C@H]4CCCN4C(=O)[C@@H](Cc4ccccc4)N3C2=O)C[C@H]2c3cccc4[nH]cc(c34)C[C@@H]21	·	-4%	·	·
COc1cc(S(=O)(=O)n2ccc(C)n2)c(C)cc1C	·	·	·	0
COc1ccccc1N1CCN(C(=O)c2oc3ccc(F)cc3c2C)CC1	11µM*	-13%[10 µM]	-3%	0
O=C(NC(=S)Nc1cccc2[nH]ncc12)c1ccccc1	10µM*	-9%	-3%	6
